Results reported in PubChem BioAssay AID1159580 (chemical genetic matrix, 2015).
Screen size: about 5,500 compounds; about 2,000 (36%) were called active. Another 18% or so got no clear call; they are omitted. Rule as the data show it: active = normalized growth mostly below about 0.91 (no sharp cut-off); inconclusive = no clear call, values can overlap the other calls; inactive = mostly above about 0.92. The list shows a part of the results.

Assay: chemical genetic growth profiling, strain panel (AID 1159580);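 also: tested at 20 µM; growth read once vehicle control cultures reached saturation at 30 °C; 1 = growth at the plate median or of vehicle wells; lower values mean less growth of the strain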
Settings: S. cerevisiae deletion strains, growth OD
[1] = locus YAL013W, strain DEP1, hits give low values
[2] = locus YDR150W, strain NUM1, hits give low values
[3] = locus YGR229C, strain SMI1, hits give low values
[4] = locus YJR075W, strain HOC1, hits give low values
[5] = locus YMR263W, strain SAP30, hits give low values
[6] = locus YMR307W, strain GAS1, hits give low values
[7] = locus YNL322C, strain KRE1, hits give low values
[8] = locus YPL241C, strain CIN2, hits give low values

Measured: normalized growth

CC1(C)CCC=[N+]1[O-]
inactive: [1] 1 | locus YAL040C, strain CLN3, hits give low values 1.04 | locus YCL061C, strain MRC1 (second series), hits give low values 1.01 | [2] 1 | locus YDR363W, strain ESC2, hits give low values 1.02 | locus YER002W, strain NOP16, hits give low values 0.98 | [3] 1.05 | [4] 1.03 | [5] 1 | [6] 1.01 | locus YNL175C, strain NOP13, hits give low values 0.993 | locus YNL197C, strain WHI3, hits give low values 1.01 | locus YNL224C, strain SQS1, hits give low values 1 | [7] 1.01 | locus YOR083W, strain WHI5 (second series), hits give low values 1.03 | [8] 1

CCOC(=O)CSc1nc2cc(C(F)(F)F)cnc2n1C
inactive: [1] 0.984 | locus YBR229C, strain ROT2, hits give low values 0.98 | locus YDL101C, strain DUN1, hits give low values 1.01 | locus YDL134C, strain PPH21, hits give low values 0.975 | [2] 0.99 | locus YEL061C, strain CIN8, hits give low values 0.993 | locus YGR078C, strain PAC10, hits give low values 0.983 | [3] 1.01 | locus YHR030C, strain SLT2, hits give low values 0.909 | locus YHR087W, strain rtc3, hits give low values 0.96 | locus YJR043C, strain POL32, hits give low values 0.988 | [4] 0.997 | locus YKL190W, strain CNB1, hits give low values 1.01 | locus YLR039C, strain RIC1, hits give low values 1.05 | locus YLR058C, strain SHM2 (second series), hits give low values 0.985 | locus YLR085C, strain ARP6, hits give low values 1.04 | locus YLR262C, strain YPT6, hits give low values 1.03 | locus YML094W, strain GIM5, hits give low values 0.952 | locus YMR219W, strain ESC1, hits give low values 0.989 | [5] 0.99 | [6] 1.19 | locus YNL153C, strain GIM3, hits give low values 1 | locus YNL298W, strain CLA4 (second series), hits give low values 0.961 | [7] 0.982 | locus YNR030W, strain Alg12, hits give low values 0.988 | locus YOL006C, strain TOP1, hits give low values 0.942 | locus YPL055C, strain LGE1, hits give low values 0.981 | [8] 1.07 | locus YPR135W, strain CTF4, hits give low values 0.912
